According to PubChem BioAssay (NCATS):
Records with an inconclusive call do not appear. Active and inactive are the calls of the source. Calls come from the whole dose curve; as a rule, active = well fitted inhibition curve with a large enough effect; inconclusive = small, poorly fitted or top-dose-only effect; inactive = flat fitted curve, though single readings scatter.

experiment: P-glycoprotein substrates identified in KB-8-5-11 adenocarcinoma cell line, qHTS therapeutic library screen (AID 1346987); conditions: KB-8-5-11 (P-gp overexpressing) viability, CellTiter-Glo, 72 h; series mostly up to 44.5 µM; activity change, negative = cytotoxicity: at the top concentration; note: nearly all actives have a fitted effect of over 65% in size
Outline: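 Luminescence from CellTiter-Glo, read 5 min after addition, quantified survival of KB-8-5-11 (P-gp-overexpressing) cells exposed to compounds for 72 h. AC50 was derived from concentration-response curves.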
% is set by controls: 0 for no effect and ±100 for the full control effect; potency is the fitted concentration of half-maximal effect.

Compound	activity change, negative = cytotoxicity	outcome	Potency
CC1(C)CC(NC(=O)C(=O)Nc2ccc(Br)cc2)CC(C)(C)N1	4.11% (inactive)		
CC1=C2C3OC(=O)C(C)C3(O)CCC2(C)CCC1O (configuration not stated)	5.71% (inactive)		
COc1cc2ncnc(Nc3ccc(O)cc3)c2cc1OC		inactive	
COc1ncc2cc(C(=O)Nc3cc(C(=O)NCc4cccc(Cl)c4)ccc3Cl)c(=O)[nH]c2n1			5.8 µM (active)
CC(C)(C#N)c1ccc(N2C(=O)OCc3cnc4ccc(-c5cnc6ccccc6c5)cc4c32)cc1			3.66 µM (active)
CC(C)C(CO)Nc1nc(Nc2ccc(C(=O)O)c(Cl)c2)c2ncn(C(C)C)c2n1 (configuration not stated)	-3.56% (inactive)		
Nc1nc2c(c(=O)[nH]1)C[C@@H](CCc1ccc(C(=O)N[C@@H](CCC(=O)O)C(=O)O)cc1)CN2			0.058 µM (active)
COC(=O)C12C(=O)C(C)=C(O)C1(C)C(C)=CC1C3(CO)CCC(O)C(C)(C)C3CCC12C (configuration not stated)	-4.88% [at 17.3 µM] (inactive)		
CC[C@H]1OC(=O)[C@](C)(F)C(=O)[C@H](C)[C@@H](O[C@@H]2O[C@H](C)C[C@H](N(C)C)[C@H]2O)[C@](C)(OC)C[C@@H](C)C(=O)[C@@H](C)[C@H]2N(CCCCn3cc(-c4cccc(N)c4)nn3)C(=O)O[C@]12C	-14.7% (inactive)		
O=C(c1ccc(/C=C/c2n[nH]c3ccccc23)cc1)N1CCNCC1			6.51 µM (active)
Cc1cc(Nc2ncc3cc(-c4c(Cl)cccc4Cl)c(=O)n(C)c3n2)ccc1F			1.3 µM (active)
COc1cc(/C=C/CO)cc(OC)c1O[C@@H]1O[C@H](CO[C@@H]2O[C@H](CO)[C@@H](O)[C@H](O)[C@H]2O)[C@@H](O)[C@H](O)[C@H]1O	5.67% [at 17.3 µM] (inactive)		
C=C[C@H]1[C@H](O[C@@H]2O[C@H](CO)[C@@H](O)[C@H](O)[C@H]2O)OC=C(C(=O)OC)[C@H]1C/C=C(/C=O)[C@@H]1C(C(=O)OC)=CO[C@@H](O[C@@H]2O[C@H](CO)[C@@H](O)[C@H](O)[C@H]2O)[C@@H]1C=C		inactive [at 17.3 µM]	
CC(=O)O[C@@H]1c2c(C)coc2C(=O)[C@@]23O[C@@H]2CC[C@H](C)[C@@]13C	-15.1% (inactive)		
O=C(/C=C/c1ccc(O)cc1)OC1[C@H](O)CC(O)(C(=O)O)C[C@H]1O (some centres not stated)	2.39% (inactive)		
Cc1ccccc1C#Cc1ccc(CCC(=O)O)cc1	-7.83% (inactive)		

Compound	activity change, negative = cytotoxicity	outcome	Potency
COc1cc2c3c(cc4ccccc4c3c1O)NC2=O		inactive	
CC(=O)c1ccc(O[C@@H]2O[C@H](CO)[C@@H](O)[C@H](O)[C@H]2O)cc1	2.66% (inactive)		
CCOC(=O)Nc1cc(-c2ccc(C)c(NS(C)(=O)=O)c2)nn2c(C)nnc12			14.6 µM (active)
CC(=O)C=C=C1C(C)(C)CC(O[C@@H]2O[C@H](CO)[C@@H](O)[C@H](O)[C@H]2O)CC1(C)O (some centres not stated)	8.5% (inactive)		
COc1ccc(CCC(=O)c2c(O)cc(O)cc2O[C@@H]2O[C@H](CO)[C@@H](O)[C@H](O)[C@H]2O)cc1	6.52% [at 17.3 µM] (inactive)		
C=C1CCC2C(C)(C(=O)O)CCCC2(C)C1CCC(C)CC(=O)O (configuration not stated)	-3.83% (inactive)		
COc1c(/C=C/C(C)(C)O)ccc2c1C(=O)OCc1cc(C)cc(O)c1O2	-21.8% (inactive)		
O=C(O)COCCN1CCN([C@H](c2ccccc2)c2ccc(Cl)cc2)CC1	3.84% (inactive)		
O=C(Nc1nc2ccccc2n1CCc1ccccc1)c1ccccc1	-9.76% (inactive)		
Cc1cc(C(N)=O)ccc1-n1c(CCC(=O)O)ccc1-c1ccc(-n2ccnc2)cc1		inactive	
CC(C)=CCC[C@](C)(O[C@@H]1O[C@H](CO)[C@@H](O)[C@H](O)[C@H]1O)[C@H]1CC[C@]2(C)[C@@H]1[C@H](O)CC1[C@@]3(C)CC[C@H](O)C(C)(C)C3[C@@H](O[C@@H]3O[C@H](CO)[C@@H](O)[C@H](O)[C@H]3O[C@@H]3OC[C@@H](O)[C@H](O)[C@H]3O)C[C@]12C (some centres not stated)	-2.05% [at 9.29 µM] (inactive)		
CC1CCC2(C(=O)O)CCC3(C)C(=CCC4C5(C)CCC(OC(=O)/C=C/c6ccccc6)C(C)(C)C5CCC43C)C2C1C (configuration not stated)	-2.86% [at 17.3 µM] (inactive)		
C[C@@H]1C[C@@H](O)[C@@]23CO[C@@H](O)[C@@H]2CCC[C@@H]3[C@@]12C[C@@H](c1ccoc1)OC2=O		inactive	
Cc1ccccc1NC(=O)Nc1ccc(CC(=O)N(C)[C@@H](CC(C)C)C(=O)NCC[C@H](NC(=O)[C@@H]2CCCN2S(=O)(=O)c2cc(Cl)cc(Cl)c2)C(=O)O)cc1	-1.17% [at 17.3 µM] (inactive)		
C=CC1(C)C=C2C(=O)OC(=O)C3=C(CCCC3(C)C)C2(O)CC1 (configuration not stated)		inactive	
CC1(C)CC2C(C1)C(C)(O)C13CC1(COC3=O)C2O (configuration not stated)	-11.5% (inactive)		
